Common to all, as to assay: NCI-60 one-dose screen, 48 h (100 = growth as untreated, 0 = no growth, -100 = all killed)
Details in all cases: 10 µM unless noted

The test system of assay [1] is DU-145 prostate.
Assay [2] relates to K-562 leukemia.
For assay [3], the system named is MALME-3M melanoma.
Assay [4] has as its system MDA-MB-231 breast.
For assay [5], the system named is RXF 393 renal.
In assay [6] the test system is SF-268 CNS.
Assay [7] relates to SF-295 CNS.
The test system of assay [8] is SF-539 CNS.
Assay [9] has as its system UACC-257 melanoma.
Assay [10] relates to M14 melanoma.
The test system of assay [11] is HCT-15 colon.
The subject of assay [12] is HT29 colon.
In assay [13] the test system is SNB-75 CNS.
Assay [14] concerns SNB-19 CNS.
In assay [15] the test system is U251 CNS.
The test system of assay [16] is PC-3 prostate.
Assay [17] concerns UACC-62 melanoma.
Assay [18] concerns LOX IMVI melanoma.
Assay [19] deals with SK-MEL-28 melanoma.
For assay [20], the system named is SK-MEL-5 melanoma.

About 83,000 compounds went through this panel and 20% of them were active in at least one assay; those are over-represented in the sample as a whole.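 Assay: single dose, 48 h. Readout: percent growth (0 = no net growth; negative = cell death). Active: <10.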 A number with no mark means an inactive call. Calls of active or inactive are those of the source.

Turning to `CCCCOc1nc2ccc(C)cc2cc1/C=C/C(=O)/C=C(O)/C=C/c1cc2cc(C)ccc2nc1OCCCC`, the growth in assay [1] is 112%; in assay [2], 99.2%; in [3], 118%; in [4], 103%; in [5], 108%; in assay [6] it was 103%. In addition, the growth in assay [7] was 101%; in assay [8] it was 103%; in assay [9], 89.4%; in assay [10] it was 98.4%; in [11], 110%; in [12], 101%. The growth in [13] is 92.7%; in assay [14] it was 96.2%; in assay [15], 88.3%; in assay [16] it was 99%; in assay [17] it was 87.6%; in assay [18], 91.6%. For the same compound, the growth in assay [19] is 107%.
For the compound `Cn1cnc([N+](=O)[O-])c1S(=O)(=O)Oc1ccccc1`, the growth in assay [1] is 70.4%; in assay [2], 31.8%; in assay [3], -60.9% (active); in assay [4] it was 99.4%; in assay [5], 74.1%; in [6] it was 101%. Also, the growth was 110% in assay [7]; 93.8% in assay [8]; 90.9% in assay [9]; 53.1% in assay [10]; 55% in assay [11]; 88.7% in assay [12]. Besides, the growth in assay [13] is 103%; in assay [14], 102%; in assay [15], 90.5%; in assay [20], 99.6%; in assay [17], 99.4%; in assay [18], 59.5%. In assay [19], the growth was 106%.
Take `CN1C(=O)C(C2=NNC(c3ccccc3C(=O)O)C2)C(=O)N(C)C1=O` (configuration not stated): the growth in assay [1] was 113%; in assay [2] it was 94.1%; in assay [3], 111%; in assay [4], 109%; in assay [5] it was 106%; in [6], 98.8%. For the same compound, the growth in assay [7] was 101%; in [8] it was 108%; in assay [9] it was 97.1%; in assay [10], 103%; in [11], 106%; in assay [12] it was 98.5%. In addition, the growth in [13] was 85.4%; in assay [14], 92.9%; in assay [15], 98.1%; in assay [16], 95.6%; in [17], 96.2%; in assay [18], 101%. Moreover, in [19], the growth is 123%.
Take `Clc1cccc(CNc2c3ccccc3nc3ccccc23)c1`: the growth is 31.6% in assay [1]; 5.03% (active) in assay [2]; 45% in [3]; 29.4% in assay [4]; 19% in [5]; 60.6% in assay [6]. In addition, the growth is 20.8% in assay [7]; 9.28% (active) in assay [8]; 45.4% in assay [9]; 35.5% in assay [10]; 14% in assay [11]; 8.62% (active) in [12]. Also, the growth in assay [13] was 68.7%; in assay [14], 26.4%; in assay [15], 22.7%; in assay [20], 66.2%; in [17], 52.6%; in assay [18] it was 1.75% (active). Also, in [19], the growth was 66.2%.
Take `C/C(=N\NC(=O)CSc1nc2ccccc2c(=O)n1CCc1ccc(S(N)(=O)=O)cc1)c1ccc(Br)cc1`: the growth in assay [1] was 99%; in [2], 54.3%; in [3], 54.4%; in [4], 36.9%; in [5], 99.1%; in assay [6] it was 99.4%. For the same compound, the growth in assay [7] is 89.9%; in assay [8], 83.1%; in assay [9], 83.3%; in assay [10] it was 70.3%; in assay [11], 94.7%; in assay [12], 44.7%. In addition, the growth in assay [13] was 84.7%; in assay [14], 63.9%; in [15], 8.33% (active); in assay [20], 61.5%; in assay [17], 79%; in assay [18] it was 63.3%. Further, the growth in assay [19] was 79.7%.
As to `O=c1c2cc(Br)cc(Br)c2nc(-c2ccc(Cl)cc2)n1/N=C/c1cccc(F)c1`, the growth was 91.4% in [1]; 63.2% in assay [2]; 63.3% in assay [3]; 46.1% in assay [4]; 47.2% in [5]; 70.4% in assay [6]. The growth in [7] is 41%; in [8] it was 64.4%; in assay [9] it was 93%; in assay [10], 67.5%; in [11] it was 75.2%; in assay [12], 62.1%. Also, the growth in assay [13] is -0.938% (active); in [14], 57.6%; in [15], 43.3%; in [20], 70.9%; in assay [17], 74.6%; in assay [18], 62.4%. In assay [19], the growth is 85.1%.
Consider `O=[N+]([O-])c1ccc(N/N=C\c2ccc(O)cc2O)nc1`, for which the growth was 50.7% in [1]; 22.4% in assay [2]; 57.8% in [3]; 52.9% in assay [4]; 36.3% in assay [5]; 37.3% in [6]. Also, the growth in assay [7] was 28.5%; in [8], 37.5%; in [9] it was 41.3%; in assay [10], 8.7% (active); in assay [11] it was 29.8%; in assay [12] it was 90.2%. For the same compound, the growth in assay [13] is 53.6%; in [14], 58.6%; in [15], 28.4%; in assay [16] it was 49.5%; in assay [17] it was 43.9%; in assay [18], 24.7%. Moreover, the growth in assay [19] was 64.1%.
For `O=C(O)C(CCc1ccccc1)NCc1ccccc1` (configuration not stated), the growth was 95.7% in assay [1]; 113% in assay [2]; 89.8% in [3]; 91.4% in assay [4]; 128% in assay [5]; 98.4% in [6]. Also, the growth in assay [7] was 103%; in assay [8], 89.8%; in assay [9], 99.4%; in [10], 79.6%; in assay [11], 99.2%; in assay [12], 96.2%. For the same compound, the growth is 90.3% in [13]; 97.5% in [14]; 107% in [15]; 91.3% in assay [16]; 94.5% in [17]; 92% in [18]. In addition, the growth in [19] is 107%.

For the origin of these results see PubChem BioAssay (NCI).
